The full ranking holds about 110,000 compounds; the median of “z-score” is about -0.1, and the highest 2% start at about 2. Shown is part of a subset that was picked to be rich in the highest values. Calls of active or inactive are those of the source.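 Rule for the calls: active = z-score in the third read window above 3 or below -3; inactive = the rest.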
biological target: Metabotropic glutamate receptor 8 (Rattus norvegicus) (UniProt P70579); assay: rat mGluR8 modulators via GIRK flux, primary screen, cell-based, thallium flux, HTS (AID 488969); conditions: HEK293 rat mGluR8, GIRK (G protein-gated inwardly rectifying potassium channel) thallium flux, FluoZin2; at 10 µM; stronger effect = higher value; submaximal glutamate (EC20) added with thallium
Sequence (P70579 whole entry, looked up): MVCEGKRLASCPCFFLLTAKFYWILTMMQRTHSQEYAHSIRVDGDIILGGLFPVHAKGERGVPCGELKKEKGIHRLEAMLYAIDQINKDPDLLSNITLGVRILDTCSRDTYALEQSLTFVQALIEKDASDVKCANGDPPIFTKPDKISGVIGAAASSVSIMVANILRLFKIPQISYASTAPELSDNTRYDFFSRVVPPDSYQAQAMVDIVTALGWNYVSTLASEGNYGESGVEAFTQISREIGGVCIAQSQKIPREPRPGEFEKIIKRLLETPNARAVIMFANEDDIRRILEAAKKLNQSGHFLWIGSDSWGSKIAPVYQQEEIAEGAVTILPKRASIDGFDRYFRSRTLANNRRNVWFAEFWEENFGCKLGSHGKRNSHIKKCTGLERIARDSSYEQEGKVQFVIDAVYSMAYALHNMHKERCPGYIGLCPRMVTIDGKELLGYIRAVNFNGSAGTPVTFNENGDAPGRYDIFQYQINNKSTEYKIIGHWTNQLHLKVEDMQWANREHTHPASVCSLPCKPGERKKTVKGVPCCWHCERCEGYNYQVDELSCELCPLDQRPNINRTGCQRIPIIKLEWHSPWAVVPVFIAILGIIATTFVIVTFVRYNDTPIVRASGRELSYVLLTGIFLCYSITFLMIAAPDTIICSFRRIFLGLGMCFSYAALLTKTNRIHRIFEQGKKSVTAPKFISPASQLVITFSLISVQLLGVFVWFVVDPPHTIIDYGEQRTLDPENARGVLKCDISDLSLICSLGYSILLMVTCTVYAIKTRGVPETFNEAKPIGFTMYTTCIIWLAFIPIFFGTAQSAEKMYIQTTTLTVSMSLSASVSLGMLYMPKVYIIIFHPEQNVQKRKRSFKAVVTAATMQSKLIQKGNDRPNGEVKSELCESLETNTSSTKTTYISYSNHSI

| SMILES | z-score |
| --- | --- |
| O=C(N/N=C/C=C/c1ccccc1)c1ccccc1Br | -0.846 |
| COc1ccc(/C=C/C(=O)Nc2nc(N)n(-c3ccccc3)n2)cc1 | -0.0927 |
| Cc1occc1C(=O)Nc1cccc(C(=O)O)c1 | -0.0368 |
| Cc1ccc2nc(NC(=O)Cc3cccs3)sc2c1 | 0.542 |
| Cc1[nH]n(-c2ccc(Cl)cc2)c(=O)c1/C=N/c1nnc(-c2ccccc2)s1 | 8.81 (active) |
| O=C(Nc1ccc2c(c1)CCC2)C1COc2ccccc2O1 (centres undefined) | 0.9 |
| COc1ccc(CCNC(=O)CSc2nnc(CNC(=O)c3ccco3)o2)cc1OC | 0.382 |
| Cc1ccc2c(c1)N(C(=O)c1ccco1)C(C)(C)c1ssc(=S)c1-2 | -0.788 |
| CN1C(=O)c2ccccc2C(C(=O)NCC2CCCO2)C1c1c[nH]c2ccccc12 (centres undefined) | -1.14 |
| Cc1cccc(NC(=S)NNC(=O)c2ccccc2Br)c1 | 0.847 |
| O=C(c1ccccc1)N1CCc2ccccc21 | 0.518 |
| O=C(Cc1ccccc1)Nc1ccc(N2CCOCC2)cc1N1CCOCC1 | -0.544 |
| O=C(Nc1nnc(-c2ccco2)o1)c1ccc2ccccc2c1 | 2.95 |
| O=c1/c(=C\c2cccnc2)sc2nc3ccccc3n12 | -0.0361 |
| CCOC(=O)C1CCCN(C(=S)Nc2cccc(Cl)c2C)C1 (centres undefined) | -0.429 |
| O=C(NCc1cccs1)c1cc2c(s1)-c1ccccc1OC2 | -0.399 |
| O=C(NC(C(=O)O)c1ccccc1)c1ccc(S(=O)(=O)N2CCOCC2)cc1 (centres undefined) | -0.0595 |
| O=C(Nc1ccccc1)c1c(F)c(F)c(F)c(F)c1F | -0.122 |
| CCCN1CNC(=S)N(CC2CCCO2)C1 (centres undefined) | 0.136 |
| CCn1c2ccccc2c2cc(/C=N/n3c(C)nnc3C)ccc21 | -1.04 |
| CCn1c(=O)c(C(=O)NCCCO)c(O)c2ccccc21 | 3.51 (active) |
| COc1ccc(NC(=O)c2cccnc2Sc2ccccc2)c(OC)c1 | -0.415 |
| CCOC(=O)N1CCC(N2C(=O)c3ccccc3C2Nc2ccccc2)CC1 (centres undefined) | -0.126 |

| SMILES | z-score |
| --- | --- |
| C=CCOc1ccc(/C(O)=C2\C(=O)C(=O)N(CCCOC)C2c2ccc(O)c(OC)c2)cc1 (centres undefined) | -0.44 |
| Cc1cc(NS(=O)(=O)c2ccc(NC(=O)Nc3ccccc3)cc2)no1 | 0.82 |
| COP(=O)(OC)c1nc(-c2cccc3ccccc23)oc1NCc1ccccc1 | -0.666 |
| CCOC(=O)c1c(CSC(=N)N)n(-c2ccc(C)cc2)c2cc(Br)c(OC(C)=O)cc12 | 1.29 |
| O=C(Nc1cccc(F)c1)C1CCCN1S(=O)(=O)c1cccc2cccnc12 (centres undefined) | -0.182 |
| COc1cccc(C(=O)NCc2cn3ccsc3n2)c1 | 15.2 (active) |
| CC(=O)c1ccc(NC2OC(C)C(O)C(O)C2O)cc1 (centres undefined) | 0.292 |
| Cc1c(Cl)cnc(NC(=O)COC(=O)CCC(=O)c2cccs2)c1Cl | -0.28 |
| Cc1cccc(NC(=S)NCC(c2cccnc2)N(C)C)c1 (centres undefined) | 0.286 |
| C=C(C)c1cccc(C(C)(C)NC(=O)Nc2ccc(C)cn2)c1 | -0.34 |
| Cc1ccc2c(c1)NC(=O)C(CC(=O)NCCCN1CCCC1)O2 (centres undefined) | 0.515 |
| COC(=O)c1ccccc1NC(=O)C1CC(=O)N(c2ccccc2)C1 (centres undefined) | -0.0106 |
| COc1ccc(/C=N/NC(=O)c2nc(-c3ccccc3)cc(-c3ccccc3)n2)cc1OC | 0.42 |
| COc1ccc(/C=C/C(=O)Oc2ccc(/C=N\NC(=O)c3ccc(F)cc3)cc2)cc1 | 0.18 |
| O=C(O)CCCC(=O)Nc1ccc(Br)cc1 | 0.0741 |
| Cc1ccccc1N1C(=O)C(Oc2ccc(Cl)cc2)C1CNCCCOC(C)C (centres undefined) | 2.95 |
| COC(=O)Nc1sc2c(c1C(=O)N1CCOCC1)CCC(C)C2 (centres undefined) | 0.0522 |
| O=C(CCCn1c(=S)[nH]c2cc3c(cc2c1=O)OCO3)N1CCN(c2ccc(F)cc2)CC1 | -0.237 |
| CCn1cc(C(=O)OCC(=O)c2cc(C)n(-c3ccccc3F)c2C)c(=O)c2ccc(C)nc21 | -0.711 |
| Cc1ccc(N2C(=O)c3n[nH]c(C)c3C2c2ccccn2)cc1 (centres undefined) | -0.326 |
| Cc1ccc(C)c(-n2ccnc2SCC(=O)O)c1 | -0.0351 |
| FC(F)Sc1ccc(-n2cc(-c3ccccc3)[n+]3c2CCC3)cc1 | -0.0431 |
| Cc1cc(Cl)ccc1NC(=S)NCc1ccccc1Cl | 0.000558 |

| SMILES | z-score |
| --- | --- |
| Oc1c(C=NCc2ccncc2)sc2ccccc12 | 2.11 |
| CCn1c(Cc2ccccc2)nnc1SCC(=O)Nc1ccc(N2CCOCC2)c(Cl)c1 | -0.645 |
| COc1ccc(OCC(=O)O/N=C(\N)Cc2ccc(Cl)cc2Cl)cc1 | 0.353 |
| COc1ccc(/C=C2\CCOC2=O)cc1 | 0.296 |
| O=C(COc1ccc(Br)cc1CO)Nc1ccccc1F | -0.0395 |
| O=C(O)Cc1c(O)ccc2ccccc12 | -0.0548 |
| COc1cc(OC)cc(-c2nnc(SCC(=O)N3CCCC3)o2)c1 | -0.103 |
| N#CC1=C(SCC(=O)NCc2ccccc2)NC(=O)CC1c1ccco1 (centres undefined) | 1.77 |
| O=C(N/N=C\c1cc(Br)c(Br)o1)c1cncc(Br)c1 | 9.73 (active) |
| Cc1ccc(S(=O)(=O)N2CCOCC2)cc1NC(=O)COC(=O)CSc1ccc(Br)cc1C | -0.132 |
| O=c1c2ccccc2nc(SCc2nnc(-c3ccccc3)o2)n1-c1ccc(F)cc1F | -0.56 |
| Cc1ccc(S(=O)(=O)NC(Cc2c[nH]c3ccccc23)C(=O)O)cc1 (centres undefined) | -0.0187 |
| Cc1ccc(S(=O)(=O)CC(C)N2CCN(C3CCCCC3)CC2)cc1 (centres undefined) | 1.44 |
| O=C(CSc1nc(-c2ccco2)cc(C(F)(F)F)n1)N1CCN(c2ccc(Cl)cc2)CC1 | -0.455 |
| O=C(COC(=O)c1ccco1)Nc1nc2ccccc2s1 | 0.111 |
| Cc1cc2cc3c(cc2nc1SCc1ccc(C(=O)O)cc1)OCCO3 | -0.554 |
| CC(=O)Nc1cccc2c1C(=O)NC2=O | 0.274 |
| CCN(CC)S(=O)(=O)c1ccc(C(=O)OCCNC(=O)c2cccnc2)cc1 | -0.485 |
| CCCCNC(=S)NC(=O)c1ccccc1Br | 6.17 (active) |
| O=C(CNC(=O)c1cccc(F)c1)N/N=C/c1cc(Br)ccc1OC(=O)/C=C/c1ccco1 | 2.46 |
| O=C(Nc1ccc2oc(-c3ccncc3)nc2c1)c1cccs1 | -1.18 |
| CCOc1ccc2c(c1)n(CO)c(=S)n2CO | 0.0706 |
| O=C1CCSc2ccc(Cl)cc2N1Cc1ccccc1 | -0.321 |

| SMILES | z-score |
| --- | --- |
| O=C(Cc1cccs1)Nc1ccc(Cl)cc1 | 0.318 |
| O=C(COc1ccccc1)Nc1ccc([N+](=O)[O-])cc1 | 0.423 |
| Cc1sc(NC(=O)C2C3CCC(O3)C2C(=O)O)c(C(=O)OC(C)C)c1-c1ccc(Cl)cc1 (centres undefined) | -0.429 |
| COC(=O)c1ccc(NC(=O)CSc2nnc(COc3ccccc3)n2C)cc1 | 11.8 (active) |
| O=C1CS/C(=N\C(=O)N2c3ccccc3Sc3ccccc32)N1 | 7.66 (active) |
| Cc1cc(-c2n[nH]c(=S)n2/N=C/c2cccc([N+](=O)[O-])c2)n[nH]1 | -0.221 |
| CCc1cc2c(SCC(=O)c3ccccc3)ncnc2s1 | 0.275 |
| Cc1[nH]n2c(=O)c3c(nc2c1-c1ccccc1)CCC3 | -1.66 |
| FC(F)(F)c1nnc2ccc(N3CCCC3)nn12 | -0.343 |
| Cc1ccc(OS(=O)(=O)c2ccccc2)c(/C=N/N=C2\NC(=O)C(C)S2)c1 (centres undefined) | -0.426 |
| N#Cc1c(N)c(C(=O)c2ccccc2)n2c1CCCC2 | -0.142 |
| CCNC(=S)Nc1scc(-c2ccccc2)c1C(=O)OCC | 6.92 (active) |
| Cc1onc(-c2ccccc2)c1C(=O)Nc1sc2c(c1C#N)CCC(C)C2 (centres undefined) | 0.289 |
| CC(C)NC(=O)CSCc1c(Cl)cccc1Cl | -0.342 |
| CCOC(=O)c1cc(OC(=O)c2cccnc2)n(-c2ccccc2)n1 | -0.265 |
| O=C(NN1CCOCC1)c1cc(-c2ccc(Br)cc2)nc2ccccc12 | 2.02 |
| CCN1CNC(=S)N(c2ccccc2OC)C1 | -0.242 |
| C=CCNCCCOc1ccc(C)cc1Br | 0.425 |
| O=C(CSc1nc(-c2cccs2)cc(C(F)(F)F)n1)NCc1ccccc1 | -0.654 |
| CC(C)CN(/C=N/c1sc2c(c1C#N)CCCCC2)CC(C)C | 2.9 |
| COc1ccc(CCNC(=O)c2ccc(CN3CCC(Cc4ccccc4)CC3)cc2)cc1 | -0.304 |
| NC(=O)c1oc2ccccc2c1NC(=O)c1nc2ccccc2s1 | -0.927 |
| Cc1snc2sc(C(=O)c3ccc(Br)cc3)c(N)c12 | -0.378 |

| SMILES | z-score |
| --- | --- |
| Cc1cc(C(F)(F)F)nn1Cc1n[nH]c(=S)n1-c1cccc(Cl)c1 | -0.0907 |
| CNC(=S)N/N=C(\C)c1ccc(N2CCOCC2)cc1 | 0.456 |
| Cc1cccc(NC(=O)C2CCCN2S(=O)(=O)c2cccc3cccnc23)c1 (centres undefined) | 0.22 |
| CO/N=C/c1ccc(Sc2ccccc2)c([N+](=O)[O-])c1 | -0.0163 |
| Cc1nn(C)cc1CNC(=O)Nc1ccc(Br)cc1Cl | -0.126 |
| Cc1ccc(C)c(NC(=S)NNC(=O)c2cc3c(s2)CCC(C)C3)c1 (centres undefined) | 10.3 (active) |
| O=C1C(Cl)=C(N2CCOCC2)C(=O)N1c1cccc(Cl)c1 | 13.9 (active) |
| CCC(C)NC(=O)/C(=C/c1ccco1)c1ccccc1 (centres undefined) | -0.109 |
| COc1ccc(C2C(C(N)=O)=C(C)Nc3nc(-c4ccccc4OC)nn32)cc1OC (centres undefined) | 0.317 |
| Cc1ccc(/C=N/NC(=S)N2CCOCC2)cc1 | 4.72 (active) |
| O=C(/C=C/N1CCOCC1)c1ccc(-c2ccccc2)cc1 | -0.364 |
| Cc1onc(-c2ccccc2Cl)c1C(=O)N1CCc2ccccc2C1 | -0.95 |
| Cc1cccc(C(=O)NC(=S)NNC(=O)c2ccccc2Cl)c1 | 5.34 (active) |
| Cc1ccccc1Cn1cc(NC(=O)c2nc3ncccn3n2)cn1 | 2.77 |
| CCc1nnc(NC(=O)CSc2nc(-c3ccc(F)cc3)cc(-c3ccccc3)c2C#N)s1 | 2.35 |
| CCCOc1ccc(C2=NNC(c3cccs3)=Nc3ccc(OC)cc32)cc1 | -0.471 |
| Oc1c(CN2CCc3ccccc3C2)cc(Cl)c2cccnc12 | 2.72 |
| CCCn1nc2cc(C(=O)NCCc3ccc(C)cc3)ccc2c1OCC | 2.73 |
| CCOc1ccccc1NC(=O)Nc1cccc(C(C)=O)c1 | 3.62 (active) |
| N/C(=N\c1nc2c(c(=O)[nH]1)CCC2)Nc1ccccc1 | 0.214 |
| CN(C)C(=O)COc1ccc2ccc(=O)oc2c1 | -0.168 |
| CCOc1ccc(OCCSc2nc3ccccc3[nH]2)cc1 | 3.67 (active) |
